From ChEMBL document CHEMBL3988442, “University of Dundee, Small-Polar-MMV Screening Library” (2021)

Legend:
[1] = molecular target: T1, Aspartate--tRNA(Asp/Asn) ligase (Mycobacterium tuberculosis (strain ATCC 25618 / H37Rv)) (UniProt P9WFW3); assay: Assay for Asp RNA synthetase-1 from Mycobacterium tuberculosis; assay type: functional; parameters: scale not given: direction of the effect not stated beside the values; details: 30 µM; further: in the data most compounds retested in dose-response had high values
T1 sequence (whole entry): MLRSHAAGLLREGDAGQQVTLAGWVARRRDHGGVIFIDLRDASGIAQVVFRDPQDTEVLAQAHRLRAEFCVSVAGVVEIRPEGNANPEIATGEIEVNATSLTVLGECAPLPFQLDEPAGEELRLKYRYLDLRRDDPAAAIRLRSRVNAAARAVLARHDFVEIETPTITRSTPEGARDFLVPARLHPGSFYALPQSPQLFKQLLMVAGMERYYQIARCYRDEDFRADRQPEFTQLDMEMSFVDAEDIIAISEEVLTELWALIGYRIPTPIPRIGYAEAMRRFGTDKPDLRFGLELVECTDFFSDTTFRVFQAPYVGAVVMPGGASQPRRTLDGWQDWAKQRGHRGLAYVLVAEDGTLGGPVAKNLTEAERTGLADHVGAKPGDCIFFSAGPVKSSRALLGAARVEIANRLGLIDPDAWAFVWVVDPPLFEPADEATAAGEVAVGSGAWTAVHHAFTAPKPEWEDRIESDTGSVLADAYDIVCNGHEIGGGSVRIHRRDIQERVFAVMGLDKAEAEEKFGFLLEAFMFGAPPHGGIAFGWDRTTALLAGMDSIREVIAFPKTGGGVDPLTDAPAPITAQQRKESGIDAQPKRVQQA

[2] = molecular target: Shiga toxin 2 (Escherichia coli O157:H7) (UniProt P09385+P09386); assay: E. coli 0.157:H7 Shiga Toxin SOP - stx2 screening assay; assay type: functional; parameters: scale not given: direction of the effect not stated beside the values; details: 30 µM

Structure (SMILES)	Percent Effect [1]	Percent Effect [2]
Cc1ccc(CNCCOc2ccc(S(C)(=O)=O)cc2)cc1	1.28%	-76.7%
Cn1cnc2c1C(COCC1CC1)CN(C(=O)Cc1ccsc1)C2 (stereo unspecified)	0.364%	-17.9%
O=C(CCc1nc2cccnc2[nH]1)NCc1cccnc1	-0.232%	-44%
N#CCCN(CCC#N)C(=O)CN1CCCC1Cc1cccc(F)c1 (stereo unspecified)	5.73%	-0.707%
O=C(O)CCc1cc2n(n1)CCCN(C(=O)c1ccc3cc[nH]c3c1)C2	-1.19%	-1.98%
Fc1ccccc1CN1C[C@@H](OCc2ccncc2)[C@H]2OCCC[C@H]21	2.94%	-45.1%
Cc1cnn(CC2CCCCN2Cc2nc(-c3ccoc3)no2)c1 (stereo unspecified)	2.91%	26.6%
N#Cc1ccnc(N2CCN(Cc3cccc(F)c3)CC2)c1	-3.46%	12.2%
O=C(C[C@@H]1COC[C@H]2CN(Cc3ccncc3)C[C@@H]12)N1CCOCC1	-4.65%	-32%
NC(=O)C1CCN(C(=O)NCc2ccccc2Cn2cncn2)CC1	2.04%	1.76%
CNC(=O)CS(=O)(=O)C1CCN(S(=O)(=O)c2ccccc2Br)CC1	-6.53%	-14%
O=C(Nc1ccccc1)N1CCn2nnc(COc3cccnc3)c2C1	9.35%	-2.97%
COc1ccc(OCC(=O)NC(C)c2ccccc2)c(C(=O)O)c1 (stereo unspecified)	-1.11%	-9.07%
COCCN1C[C@@H]2CCCO[C@@H]2[C@H](NC(=O)c2cnccn2)C1	3.03%	-9.33%
CS(=O)(=O)N1CCC2(CC1)CC(CC(=O)NC1CC1)c1ccccc12 (stereo unspecified)	6.15%	4.11%
Cc1cc(C(=O)N2CCC(c3nccn3Cc3ccncc3)CC2)no1	10.1%	4.34%
Cc1ccccc1CN1CCN(CC(=O)Nc2cccnc2)CC1	-2.08%	17%
CN(C)C(=O)CNC(=O)CCn1ncc2c(Cl)cccc21	-0.813%	-27.9%
CN1CCCN(c2nccc(-c3c[nH]nc3C3CCCCC3)n2)CC1	14.1%	-32.4%
O=C(NCCN1CCNCC1)c1c(O)c2ccccc2[nH]c1=O	-0.319%	-77.4%
COCCN1CCC(CNC(=O)C2(c3cc(C)cc(C)c3)CCC2)C1 (stereo unspecified)	-0.337%	20.8%
COc1cc(CNCCc2nc(C)cs2)cc2c1OCCO2	-4.99%	14.4%
CCn1nc(C)cc1C(=O)Nc1cc(F)ccc1OCC1CCCO1 (stereo unspecified)	-3.81%	34.1%
